Data as given in PMC7819943, “Rice protein-binding microarrays: a tool to detect cis-acting elements near promoter regions in rice”.
The full ranking holds about 68,000 sequences; the median of “fluorescence intensity (a.u.)” is about 9,100, and the highest 2% start at about 16,000. The sample as a whole holds a higher share of the highest values than the screen did.

biological target: OsWRKY34 (Oryza sativa, UniProt Q0JBA9 1-250); assay: protein-binding microarray (RPBM); PBS, 2% BSA, 51.3 ng/ul salmon testes DNA, 50 uM zinc acetate, 200 nM TF, 25 C, 1 h; high values mean tight binding; details: protein: recombinant; tags: N-terminal polyhistidine and DsRed monomer fusion (pET32a); label: CyDye5-dUTP incorporated in the synthesized complementary strand; 3' TTTTT single-stranded linker to array surface; dsDNA, one strand shown
Sequence (Q0JBA9 entry or part of it): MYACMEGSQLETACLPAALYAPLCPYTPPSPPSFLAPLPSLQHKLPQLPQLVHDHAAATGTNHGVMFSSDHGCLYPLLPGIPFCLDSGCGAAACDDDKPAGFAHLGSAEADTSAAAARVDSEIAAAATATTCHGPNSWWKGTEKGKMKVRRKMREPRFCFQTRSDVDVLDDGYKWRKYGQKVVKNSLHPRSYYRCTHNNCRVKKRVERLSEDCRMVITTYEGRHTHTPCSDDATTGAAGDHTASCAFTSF
Summary of the method: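 Using Ni–NTA, transcription factors fused N-terminally to polyhistidine and DsRed were purified after expression in E. coli BL21-CodonPlus. These were incubated at 200 nM with a blocked, double-stranded custom Agilent array for 1 h at 25 °C in a buffer containing 50 µM zinc acetate, and the array was washed. The binding signal is per-feature fluorescence intensity (arbitrary units) on an Axon 4000B scanner.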

Sequence | binding signal
ATGTCACCAAGCGGTATAGGTCTGAATGTATTGATGTGCCCGGAGTCACCTAGTGCAG | 9370 fluorescence intensity (a.u.)
CTGTAGTTGCCTTTGTTGGTCTTGGTTTTGCTGTTCTGGTCGGAGTCACCTAGTGCAG | 9910 fluorescence intensity (a.u.)
TTCTTGTTTTCGTGGATCATCATCAACCTCAATAGAAACGCGGAGTCACCTAGTGCAG | 8410 fluorescence intensity (a.u.)
TCTTGGGCTTGGGCCTTTGCTATTGTATTGGGTTGGGCCTCGGAGTCACCTAGTGCAG | 8400 fluorescence intensity (a.u.)
TGCAGATATTGGCATCGATTGCTCACTTCAGGTGATTTTTCGGAGTCACCTAGTGCAG | 8060 fluorescence intensity (a.u.)
TGATGCCGTTGACTTTTTCTCATATGTTTGACCATTCGTCCGGAGTCACCTAGTGCAG | 44800 fluorescence intensity (a.u.)
TCCTTGCTCCATCAGTATTACACCACCCAACACAAGCTCACGGAGTCACCTAGTGCAG | 8870 fluorescence intensity (a.u.)
GTTTCTTGGTCGTGGGGTCGAGGAGGTGGTGGGTGGTGGTCGGAGTCACCTAGTGCAG | 14800 fluorescence intensity (a.u.)
TTCAAAATGTTTGATACCGTTGACTTTTTAGCACATTTTGCGGAGTCACCTAGTGCAG | 29400 fluorescence intensity (a.u.)
GTGTTCATTGCTAGTTGCATTGTGGTTTTCTAGTTAATTACGGAGTCACCTAGTGCAG | 9000 fluorescence intensity (a.u.)
TCATCTGCTCCAAATTAAGCATTGCATCATCTACTCTGCCCGGAGTCACCTAGTGCAG | 8390 fluorescence intensity (a.u.)
TGGTGGCGGCGGTGGCAGTGGTGGTGTTGGGATTGGGGTACGGAGTCACCTAGTGCAG | 9230 fluorescence intensity (a.u.)
TCCGTCCATCCTCACTATCATTAGTACTACTGGTTCTTCTCGGAGTCACCTAGTGCAG | 12200 fluorescence intensity (a.u.)
CACTTCTATTGGTTCTTTGTCTGGGAGTAGCAGCATAAGTCGGAGTCACCTAGTGCAG | 8540 fluorescence intensity (a.u.)
CCTAAATGTTTGACACCGTTGACTTTTTTAAACATATTTGCGGAGTCACCTAGTGCAG | 33000 fluorescence intensity (a.u.)
CGGAGGCGAGTGGGTGGGTGGTGGTCCAGTGCGGTGGTGCCGGAGTCACCTAGTGCAG | 9800 fluorescence intensity (a.u.)
AAATGTGCTAAAAAGTCAACGGTGTCAAACATTTCGAAATCGGAGTCACCTAGTGCAG | 16400 fluorescence intensity (a.u.)
CCCCAATGAATCATAGGCTCAACCTGCTCCTGCTGCAACACGGAGTCACCTAGTGCAG | 8040 fluorescence intensity (a.u.)
CTCCTCTTCTTCTCTTCTCCTTCGTTGGGCGTGGGCGTCGCGGAGTCACCTAGTGCAG | 12400 fluorescence intensity (a.u.)
CAAATTAGATGTTATTTTGACTTTTTTTTACAATATTTGACGGAGTCACCTAGTGCAG | 10600 fluorescence intensity (a.u.)
GAAATGTGGGAGGGGTTTTCTTACAAATGTTATATAGACACGGAGTCACCTAGTGCAG | 13900 fluorescence intensity (a.u.)
TCGTTGACTTTTTAACCAACGTTTAACCATTCGTCTTATTCGGAGTCACCTAGTGCAG | 18600 fluorescence intensity (a.u.)
ACATGTAAACTGTGCAATTGATTTTTTTTGTCCACATTTACGGAGTCACCTAGTGCAG | 10400 fluorescence intensity (a.u.)
CGATGAGGAGGAGGAGGGGCAACAGTGTTAGGGTGGATTTCGGAGTCACCTAGTGCAG | 12100 fluorescence intensity (a.u.)
CGACAAAATTCAACCGTAATTTCAACGTTTTCCTAACTTTCGGAGTCACCTAGTGCAG | 8990 fluorescence intensity (a.u.)
ATTTTTTTTGTCAAACTGCCACGAAAGCGTCACGTTAATACGGAGTCACCTAGTGCAG | 8240 fluorescence intensity (a.u.)
GCTAGCTGCTGTCTTGTGTTGTGTTGTGTTGTGTGGCATGCGGAGTCACCTAGTGCAG | 8220 fluorescence intensity (a.u.)
CTCGCCTCGCCGCCTTTTCTTCGCCATCTTTTTCGATTTCCGGAGTCACCTAGTGCAG | 18800 fluorescence intensity (a.u.)
